Screens (PubChem BioAssay)
ABCB6 inh MLPCN: blocks the human ABCB6 transporter | Q9NP58 | K562-ABCB6 porphyrin accumulation, flow cytometry, 1 h; hits give low values | fluorescence ratio to DMSO, % at 10 µM | 360,000 compounds, 0.19% hits | AID 602162;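 active = fluorescence ratio to DMSO below 75%, the collection mean minus 3 SD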;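 note: signal is porphyrin accumulated inside mitochondria; 100% equals median channel fluorescence of DMSO control wells; lower ratio means ABCB6 inhibition with less porphyrin fluorescence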
VLA-4 inh: inhibition in a human VLA-4 binding assay. P13612. VLA-4 expressing cells, ligand binding flow cytometry. inhibition, % (about 7 µM as worked out from the volumes in the protocol). 330,000 compounds, 0.2% hits; in the data active = inhibition above about 50%
SKN-1 inh: inhibitors of C. elegans SKN-1; C. elegans VP596 Pgst-4::GFP/RFP ratio, acrylamide-induced, 24 h; inhibition, % at 21.8 µM; 360,000 compounds, 0.49% hits; AID 624304;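 active = interference check ratio from 0.5 to 1.5 plus GFP to RFP signal ratio inhibition reaching or exceeding a fixed threshold, cut at about 30% in these data, passing the limit was not always enough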
CR mimetic SO: yeast age-related superoxide inhibition as caloric restriction mimetic. S. cerevisiae aged cells, superoxide DHE fluorescence; hits give low values. superoxide response (% of plate mean), % at 10 µM. 330,000 compounds, 0.18% hits;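 active = superoxide response under a set limit, about three screen SD below normal, cut at about 65% in these data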;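 note: yeast aged for seven days with compound at 30 °C before DHE staining; 100% = average MFI of all compound-treated wells on the plate with controls excluded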
Platelet DG rel: modulates dense granule release in human platelets; human platelet-rich plasma, SFLLRN dense granule ATP release, luminescence; inhibition, %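 (compounds screened at 7.5 µM in platelet-rich plasma)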; 300,000 compounds, 0.22% hits;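 active = mean replicate score, as percent of positive control, at or above 50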
The depositor's hits bear a star; . = no result given. A selection: hits, their analogues and other compounds. The true share with any hit is near 1.2%.

SMILES | ABCB6 inh MLPCN | VLA-4 inh | SKN-1 inh | CR mimetic SO | Platelet DG rel
CCOc1ccc2nc(NC(=O)c3ccoc3C)sc2c1 | 101 | -167 | 8 | 108 | 69*
Nc1nnc(SCC(=O)N2CCN(c3cccc(Cl)c3)CC2)n1-c1ccccc1 | 99 | 12 | 38* | 104 | 3
Clc1ncccc1-c1nnn(-c2ccccc2Br)n1 | 97 | . | 53* | . | 4
Cc1cccc(Nc2nc(-c3cccs3)cs2)n1 | 106 | 3 | 36* | 102 | -6
CN(C)S(=O)(=O)c1cccc(NC(=O)CCc2nc3cc(S(=O)(=O)N4CCOCC4)ccc3n2C)c1 | 103 | -1 | 0 | 105 | 9
CSc1ccc(C2Nc3ccccc3-c3cc(C)nn32)cc1 (stereo unspecified) | 100 | 11 | 44* | 95 | -1
Clc1ccsc1-c1csc(-c2cccnc2)n1 | 89 | 2 | 42* | 108 | 8
CCOc1ccc(CCN2C(=O)C(=O)N([C@@H](Cc3ccccc3)CN3CCC[C@H]3CN3C(=O)C(=O)NC[C@@H]3Cc3ccccc3)C[C@@H]2CC(C)C)cc1 | 91 | . | 10 | . | .
COc1cc2sc3cc(NCc4ccc(C)o4)ccc3c(=O)c2cc1OC | 110 | -8 | 37* | 120 | .
Cc1cc2ccccc2n2c(SCC(=O)Nc3ccc(S(=O)(=O)N4CCCCC4)cc3)nnc12 | 77 | -2 | -3 | 105 | -5
CCCCOc1ccc(C(=O)NC)cc1 | . | 10 | 28* | 89 | 11
CCNC(=O)C1(C)CCCN(Cc2ccc3ccccc3c2Br)C1 (stereo unspecified) | 98 | . | 22 | . | .
COC(=O)CCCn1cc(CN2CC(N3CCCC3)CS2(=O)=O)nn1 (stereo unspecified) | 102 | . | 6 | . | .
CCCCNC(=O)OCC(CC)NC(=O)OCC(C)C (stereo unspecified) | 89 | 2 | 36* | 115 | -1
Nc1nc2cc3c(cc2cc1C(=O)NCc1ccc(F)cc1)OCO3 | 100 | . | 1 | . | .
CSc1cccc(NC(=O)c2sc3nc4n(c(=O)c3c2C)CCC4)c1 | 93 | 10 | -7 | 131 | -1
Cc1c(Cl)c(-c2n[nH]c(=S)n2-c2ccc(F)cc2)nn1C | 100 | 5 | 30* | 102 | -1
Cc1cc(C)cc(OCC(=O)NN2Cc3ccccc3C2=N)c1 | 98 | 1 | -12 | 105 | -1
O=C(Nc1ccccc1)C1CC(=O)N(C2CCCCC2)C1 (stereo unspecified) | 103 | 0 | 42* | 94 | .
CCCc1nc2cc(C)c(Br)c(C)n2c1Cc1ccc(OC)cc1C | 98 | . | -13 | . | .
Cc1ccc(-c2ccc(/C=C(\C#N)C(=O)Nc3cc(C)nn3-c3ccccc3)o2)cc1 | . | -10 | . | 80 | 1
O=C(NCCC1=CCCCC1)NC1CCCCC1 | 96 | 11 | 55* | 102 | 54*
Nn1c(SCC(=O)NCCC2=CCCCC2)nnc1-c1cccnc1 | 91 | . | 16 | . | .
C(=C\c1nnc(-c2cccs2)o1)/c1ccccc1 | 102 | 8 | 77* | 101 | -5
CN(CC(=O)Nc1ccc(N2CCOCC2)cc1)CC(=O)Nc1ccc(C(F)(F)F)cc1 | 100 | -4 | -6 | 118 | .
SMILES | ABCB6 inh MLPCN | VLA-4 inh | SKN-1 inh | CR mimetic SO | Platelet DG rel
CCCCNC(=O)C(NC(=O)c1cccnc1OC)C(=O)c1ccccc1 (stereo unspecified) | . | . | -8 | . | .
Cc1nn(CC(=O)Nc2cccnc2)c(C)c1[N+](=O)[O-] | 99 | 1 | -6 | 99 | 61*
O=C1c2c(O)cc(O)cc2O[C@H](c2ccc(O)c(O)c2)[C@H]1O | 106 | 6 | 2 | 106 | -1
COc1ccc(C2C(C(C)=O)=C(C)N=c3s/c(=C\c4cc(C)n(C)c4C)c(=O)n32)c(OC)c1 (stereo unspecified) | 225 | -145 | 39* | 96 | 0
O=C1C2CC=CCC2C(=O)N1Cc1ccccc1 (stereo unspecified) | 101 | 33 | 14 | 108 | -3
CCOc1ccc(N(CC(=O)Nc2c(C)cc(C)cc2C)C2=NC3CS(=O)(=O)CC3S2)cc1 (stereo unspecified) | 99 | . | 0 | . | .
COc1ccccc1/C=C/C=N/N1CCN(Cc2ccc(Cl)cc2)CC1 | 101 | 4 | 36* | 99 | -2
O=C(Nc1ccccc1)Nc1csc2ccccc12 | 101 | 10 | 35* | 63* | -2
c1cncc(-c2nc(-c3cccs3)cs2)c1 | 118 | 19 | -8 | 114 | -6
CC(=O)Nc1cccc2c1Cc1ccccc1-2 | 97 | 3 | -5 | 96 | 1
Clc1ccc(SCc2cc(-c3ccccc3)on2)cc1 | 94 | 1 | 49* | 76 | 1
COc1ccccc1N=Nc1nc(-c2ccccc2)c(-c2ccccc2)[nH]1 | 108 | -59 | 36* | 114 | 3
Cc1cccc(/N=C/c2sc3ccccc3c2O)n1 | 98 | -9 | 9 | 106 | 51*
CCOC(=O)[C@]12CCCC=C1N(Cc1cccc3ccccc13)C(=O)[C@H](CC(=O)N1CCCCC1)C2 | 100 | . | 7 | . | .
CC(C)OCCCNc1ncc2c(n1)CC(c1cccs1)CC2=O (stereo unspecified) | 95 | 7 | 9 | 101 | -9
CN(C)CCCNc1cc(C(C)(C)C)nc2c(-c3ccc(Cl)cc3)cnn12 | 84 | 44 | 41* | 91 | 4
CCc1nc2ccc(C(=O)NCc3ccc4c(c3)OCO4)cn2c1N(CCC(C)C)CCN(C)C | 99 | . | -11 | . | .
Cc1cccc(C)c1NC(=O)C(c1cc2ccccc2o1)N1CCN(C)CC1 (stereo unspecified) | . | . | 4 | . | .
CCOC(=O)C1=CCN(S(=O)(=O)c2ccccc2C)C1c1ccc(C)cc1 (stereo unspecified) | 104 | . | -3 | . | .
COC(=O)c1ccc2nc(-c3ccco3)c(Cc3ccccc3)n2c1 | 101 | . | 18 | . | .
O=C(Nc1ccc2snnc2c1)N1CCSCC1 | 95 | 11 | 39* | 105 | -1
CCCCNC(=O)COC(=O)c1cc(S(=O)(=O)N2CCCCCC2)ccc1OC | 94 | -1 | 40* | 98 | 7
Clc1ccccc1-c1ccc(CN2CCN(c3ccccc3)CC2)o1 | 99 | 8 | 38* | 104 | -1
CCOC(=O)C1CCCN(C(=O)c2ccc(F)c(C)c2)CC1 (stereo unspecified) | 97 | . | 15 | . | .
COc1ccc(-n2c(C)nc3cc(C(=O)NCc4ccco4)ccc32)cc1 | 93 | -1 | 41* | 108 | 11
